A short description of assay [1]: ATG_E_Box_CIS: Attagene CIS-FACTORIAL HepG2 Assay for human Enhancer Box (E-box) (AID 2282936). The note with it: HepG2 E-box cis-reporter transcription, actives raise or lower the signal. The gist of the method: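 Measured 24 h post-dosing in HepG2 cells transfected with multiple cis-regulated reporter units, signal being reporter mRNA induction detected by fluorescent RT-PCR with capillary electrophoresis; gain or loss fitted against DMSO.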

A short description of assay [2]: ATG_M_61_CIS: Attagene CIS-FACTORIAL HepG2 Assay for M61 Transcription Factor (Internal Marker) (AID 2282937). The note with it: HepG2 Attagene CIS-FACTORIAL M61 internal marker reporter; actives raise or lower the signal. The gist of the method:
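Human liver HepG2, transient MRTU transfection (cis promoter elements), 24 h compound. Total RNA → oligo(dT) RT → PCR → FAM label → HpaI → CE. Internal background marker; bidirectional fitting, DMSO = baseline.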

Assay [3] is described as follows: ATG_EGR_CIS: Attagene CIS-FACTORIAL HepG2 Assay for human Early Growth Response 1 (EGR1) (AID 2282938). The note with it: HepG2 Attagene CIS-FACTORIAL EGR reporter mRNA; actives raise or lower the signal. In a few lines:
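Transient transfection of human HepG2 with multiple cis-regulated reporter units, chemical exposure 24 h, total RNA isolated. Reverse transcription, PCR, fluorescent labelling and capillary electrophoresis quantify reporter transcripts; activity fitted bidirectionally against DMSO.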

A short description of assay [4]: ATG_M_19_CIS: Attagene CIS-FACTORIAL HepG2 Assay for M19 Transcription Factor (Internal Marker) (AID 2282939). The note with it: HepG2 Attagene CIS-FACTORIAL M19 internal marker reporter; actives raise or lower the signal. In a few lines:
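Chemical-treated HepG2 (24 h) with MRTU constructs; reporter transcripts detected by fluorescent RT-PCR fragment analysis on capillary electrophoresis. Internal background marker, DMSO as baseline.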

A short description of assay [5]: ATG_Ets_CIS: Attagene CIS-FACTORIAL HepG2 Assay for human Erythroblast Transformation Specific (ETS) (AID 2282941). The note with it: HepG2 ETS cis-reporter transcription, actives raise or lower the signal. The gist of the method:
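Bidirectional fit versus DMSO of reporter mRNA signal, detected by RT-PCR and capillary electrophoresis in HepG2 cells transiently transfected with cis-element reporters and dosed 24 h.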

Assay [6] addresses Hepatocyte nuclear factor 3-beta (Homo sapiens) (UniProt Q9Y261). Put plainly: ATG_FoxA2_CIS: Attagene CIS-FACTORIAL HepG2 Assay for human Forkhead box A2 (FOXA2) (AID 2282942). The note with it: HepG2 cis-reporter transcription factor activity, 24 h; actives raise or lower the signal. The gist of the method:
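Transient MRTU transfection of HepG2 liver cells; 24 h treatment; total RNA → oligo(dT) RT → PCR → FAM primer extension → HpaI cut → CE. Bidirectional fit vs DMSO.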

A short description of assay [7]: ATG_GATA_CIS: Attagene CIS-FACTORIAL HepG2 Assay for human GATA Binding Protein (AID 2282944). The note with it: HepG2 GATA cis-element reporter, Attagene multiplex mRNA; actives raise or lower the signal. The gist of the method:
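Transfected cis-reporter HepG2 cells were treated with chemicals for 24 hours. Total RNA was then converted to cDNA, amplified with reporter-specific primers and analysed by fluorescent capillary electrophoresis, using DMSO-treated wells as baseline.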

The nature of assay [8]: ATG_GLI_CIS: Attagene CIS-FACTORIAL HepG2 Assay for human Zinc Finger Protein GLI1 (AID 2282945). The note with it: HepG2, Attagene cis-factorial reporter mRNA, GLI element; actives raise or lower the signal. In a few lines: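 HepG2 cells transiently transfected with cis-promoter multiplexed reporter units report endogenous transcription factor activity. After 24 h chemical exposure, reporter mRNA was quantified by RT-PCR, 6-FAM labelling, HpaI digestion and capillary electrophoresis, with bidirectional fitting against DMSO.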

The nature of assay [9]: ATG_FoxO_CIS: Attagene CIS-FACTORIAL HepG2 Assay for human Forkhead box O (FoxO) (AID 2282943). The note with it: HepG2 Attagene cis-reporter, FoxO element, mRNA; actives raise or lower the signal. In a few lines: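 Values reflect reporter mRNA induction or loss in HepG2 cells 24 h post-dosing, fitted bidirectionally with DMSO as negative control and baseline. Detection used RT-PCR and fluorescence capillary electrophoresis.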

The target in assay [10] is Bile acid receptor (Homo sapiens) (UniProt Q96RI1). Put plainly: ATG_IR1_CIS: Attagene CIS-FACTORIAL HepG2 Assay for human Nuclear Receptor Subfamily 1 Group H Member 4 (NR1H4), IR1 submotif (AID 2282946). The note with it: IR1 reporter transcription, actives raise or lower the signal. In a few lines: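 Readout: reporter transcript levels by RT-PCR with fluorescent capillary electrophoresis, from HepG2 cells transiently transfected with multiplexed cis-regulated reporters and dosed 24 h. Gain- or loss-of-signal fitted versus DMSO negative control.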
Chain of Bile acid receptor (Homo sapiens) (Q96RI1 whole entry, looked up): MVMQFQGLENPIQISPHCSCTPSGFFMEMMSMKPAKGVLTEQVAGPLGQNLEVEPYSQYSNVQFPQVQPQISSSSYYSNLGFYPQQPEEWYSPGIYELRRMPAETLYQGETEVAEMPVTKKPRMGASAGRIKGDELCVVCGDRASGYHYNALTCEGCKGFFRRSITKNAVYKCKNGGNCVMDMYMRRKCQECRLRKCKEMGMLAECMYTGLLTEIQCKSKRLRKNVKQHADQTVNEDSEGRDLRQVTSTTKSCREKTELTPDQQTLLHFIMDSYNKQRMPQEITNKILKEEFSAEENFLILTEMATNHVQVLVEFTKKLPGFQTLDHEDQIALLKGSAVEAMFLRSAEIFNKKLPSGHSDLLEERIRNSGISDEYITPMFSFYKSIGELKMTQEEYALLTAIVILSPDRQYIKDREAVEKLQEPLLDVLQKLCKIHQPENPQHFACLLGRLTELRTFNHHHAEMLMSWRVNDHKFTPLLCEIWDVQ

Activity calls are given as the source filed them. The calls were made as follows: active = hit-call score of the fitted dose curve at least 0.9, where 1 is the maximum; inactive = score below 0.9.

Chain of Hepatocyte nuclear factor 3-beta (Homo sapiens) (Q9Y261 whole entry, looked up): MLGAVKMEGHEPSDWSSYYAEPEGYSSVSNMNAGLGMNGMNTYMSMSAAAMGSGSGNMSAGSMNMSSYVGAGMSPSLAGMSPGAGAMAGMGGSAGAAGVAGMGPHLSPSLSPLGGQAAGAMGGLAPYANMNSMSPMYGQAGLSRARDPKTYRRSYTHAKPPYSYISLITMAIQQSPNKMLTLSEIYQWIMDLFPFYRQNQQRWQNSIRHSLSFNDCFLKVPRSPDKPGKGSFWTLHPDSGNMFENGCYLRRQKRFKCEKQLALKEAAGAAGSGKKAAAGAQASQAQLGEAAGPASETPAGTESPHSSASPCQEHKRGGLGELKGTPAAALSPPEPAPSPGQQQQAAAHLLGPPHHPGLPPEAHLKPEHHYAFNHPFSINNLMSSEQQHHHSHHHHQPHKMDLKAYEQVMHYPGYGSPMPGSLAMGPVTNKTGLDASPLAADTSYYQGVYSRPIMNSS

As to `CCOP(=S)(OCC)Oc1ccc([N+](=O)[O-])cc1`, the result in [1], in [2], in assay [3], in assay [4], in assay [5] and in [6] was inactive. Moreover, the molecule was classed as inactive in assay [7] and in assay [8].

As to `CCCCN(CC)c1c([N+](=O)[O-])cc(C(F)(F)F)cc1[N+](=O)[O-]`, the result in assay [1], in [2], in assay [3], in assay [4], in [5] and in [6] was inactive. Moreover, the molecule was classed as inactive in [9] and in assay [7].

Take `CCCCOC(=O)c1ccccc1C(=O)O`: the result in assay [1], in [2], in [3], in [4], in [5] and in [7] was inactive. For the same molecule, in assay [10], the result was inactive. Also, the AC50 in assay [6] is 81.4 µM (active).

Take `CN(C)NC(=O)CCC(=O)O`: the outcome in assay [1], in assay [2], in assay [3], in assay [4], in assay [5] and in assay [6] was inactive. Further, the result in assay [9] and in assay [7] was inactive.

For the molecule `CC(COc1ccc(Oc2ccccc2)cc1)Oc1ccccn1` (stereo unspecified), the outcome in assay [1], in assay [2], in [4], in assay [5], in assay [6] and in assay [9] was inactive. Besides, the molecule was classed as inactive in [7], in assay [8] and in assay [10]. Further, the AC50 in assay [3] is 13.2 µM (active).

As to `C[N+]1(C)CCCCC1`, the result in assay [1], in [2], in assay [3], in assay [4], in assay [5] and in [6] was inactive. Further, the call in assay [7] was inactive.

Consider `CC[C@H](C)[C@H]1O[C@]2(C=C[C@@H]1C)C[C@@H]1C[C@@H](C/C=C(\C)[C@@H](O[C@H]3C[C@H](OC)[C@@H](O[C@H]4C[C@H](OC)[C@@H](NC)[C@H](C)O4)[C@H](C)O3)[C@@H](C)/C=C/C=C3\CO[C@@H]4[C@H](O)C(C)=C[C@@H](C(=O)O1)[C@]34O)O2`, for which the call in assay [2], in assay [3], in assay [4], in [5], in assay [6] and in assay [9] was inactive. Moreover, the result in assay [7] was inactive.

`CNC(=O)ON=C(SC)C(=O)N(C)C`: the outcome in assay [1], in assay [2], in [3], in assay [4], in [5] and in assay [6] was inactive. Moreover, the result in assay [9], in assay [7] and in assay [8] was inactive.

`C[Si](Cn1cncn1)(c1ccc(F)cc1)c1ccc(F)cc1`: the results for the AC50 in assay [1], in [3] and in assay [10] were 83.2 µM (active), 50 µM (active) and 69 µM (active), respectively. In addition, the outcome in assay [2], in assay [4], in [5], in assay [6], in assay [9] and in assay [7] was inactive.

For `CCCSP(=O)(OCC)SCCC`, the result in assay [1], in assay [2], in assay [3], in assay [4], in assay [5] and in [6] was inactive. In addition, the outcome in [7] and in assay [10] was inactive.

With `CCOC(=O)COc1cc(-c2nn(C)c(OC(F)F)c2Cl)c(F)cc1Cl`, the result in assay [1], in assay [2], in assay [3], in assay [4], in assay [5] and in [6] was inactive. For the same molecule, the call in [9] and in assay [7] was inactive.

Turning to `COP(=O)(OC)C(O)C(Cl)(Cl)Cl` (stereo unspecified), the outcome in assay [1], in [2], in assay [4], in assay [5], in assay [6] and in [9] was inactive. Besides, the result in assay [7], in assay [8] and in assay [10] was inactive. Further, the AC50 in [3] is 67.3 µM (active).

For `C#CC(C)(C)NC(=O)c1cc(Cl)cc(Cl)c1`, the result in assay [1], in [2], in assay [3], in [4], in assay [5] and in [6] was inactive. Besides, the molecule was classed as inactive in assay [7] and in [8].

In the case of `COP(=O)(NC(C)=O)SC` (stereo unspecified), the outcome in assay [1], in assay [2], in [3], in [4], in [5] and in [6] was inactive. In addition, the molecule was called inactive in [7] and in assay [8].

On to `CCCOc1nn(C(=O)NS(=O)(=O)c2ccccc2C(=O)OC)c(=O)n1C`, for which the outcome in assay [1], in assay [2], in assay [3], in [4], in [5] and in [6] was inactive. Also, the outcome in assay [9], in assay [7] and in assay [8] was inactive.

Regarding `CC1(C(=O)Nc2ccc(O)c(Cl)c2Cl)CCCCC1`, the result in assay [1], in [2], in [4], in [5], in assay [6] and in [7] was inactive. In addition, the outcome in assay [10] was inactive. Besides, in [3], the concentration at half-maximal activity (AC50) was 32.2 µM (active).

With `CC(Oc1cccc(Cl)c1)C(=O)O` (stereo unspecified), the outcome in assay [1], in assay [2], in assay [3], in assay [4], in assay [5] and in assay [6] was inactive. For the same molecule, the outcome in assay [7] and in assay [10] was inactive.

What is called AC50 is the midpoint of the concentration-response curve, whichever way the signal moves.

For the origin of these results see PubChem BioAssay (EPA / NIEHS).
